Where “and” joins values, the source holds several entries; their conditions need not be identical. Equal values may be shown once. Compounds without any hit were thinned out: in the full panel of roughly 83,000, 20% have a hit.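 In brief: 96-well plates, 48 h treatment, single concentration, percent growth endpoint.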 Values without a mark were called inactive. Calls of active or inactive are those of the source.
system: COLO 205 colon; test: NCI-60 one-dose screen, 48 h (100 = growth as untreated, 0 = no growth, -100 = all killed); conditions: 10 µM
Procedure: Cells are grown in 96 well plates and exposed to the test compound for 48 hours. Compounds are tested at a single concentration, which is 10^-5 M for most compounds. The reported endpoint is percent growth (GI% or GIPRCNT), where numbers from 0 - 100% represent growth inhibition, and numbers from -100% - 0 represent cell death. For example, a value of 40 represents 60% growth inhibition. A value of 0 means no net growth occurred over the course of the experiment. A value of -40 indicates 40% of cells at the beginning of the experiment died by the end of the experiment. A value of -100 means all cells are dead at the end of the experiment.
NCI-60 Human Tumor Cell Lines Screen was performed using the standard one-dose NCI protocol, which is described in more detail at https://dtp.cancer.gov/discovery_development/nci-60/default.htm.
Compounds with GIPRCNT values below 10 were considered active. Activity score was based on GIPRCNT using the following formula: […]
Score is 0 for GIPRCNT values of 100 or above, 50 for GIPRCNT values of 0, and 100 for GIPRCNT values of -100.

| Structure (SMILES) | growth |
| --- | --- |
| S=C(SSC(=S)N1CCCCC1)N1CCCCC1 | 110% |

same assay, conditions: 10 µM unless noted

| Structure (SMILES) | growth |
| --- | --- |
| CCOC(=O)C(NC(=O)C(Cc1ccc(N(CCCl)CCCl)cc1)NC(C)=O)C(C)C (stereo not given) | 66.5% |
| Cc1ccc(C(=O)OC(C(=O)O)C(OC(=O)c2ccc(C)cc2)C(=O)O)cc1 (stereo not given) (tested in a mixture with another compound) | 48.9% |
| CCCCCCCCCCCC1CCCC(C)N1 (stereo not given) | -33% (active) |
| Oc1cc[c]([Hg][Cl])cc1 | 130% |
| COC1CC(CC2CCC(C)C(C(C)C(=O)O)O2)OC2(OC(C)(C3CCC(C)(C4OC(C5OC(O)(CO)C(C)CC5C)CC4C)O3)CC2C)C1C (stereo not given) | -12% (active) |
| CC1=C(CO)C2=C(C)C3(CC3)[C@@](C)(O)C(=O)C2=C1 | -40.1% (active) |
| CN1CCN(c2ccc([N+](=O)[O-])c3no[n+]([O-])c23)CC1 | -83.3% (active) |
| COc1ccccc1/C=C(/C)[N+](=O)[O-] | 67.4% and 106% |
| CC[n+]1c(-c2ccccc2)c2cc(N)ccc2c2ccc(N)cc21 | -27.9% (active) |
| CC[C@@]1(O)C[C@H](OC2CC(N(C)C)C(OC3CC(O)C(OC4CCC(=O)C(C)O4)C(C)O3)C(C)O2)c2c(cc3c(c2O)C(=O)c2c(O)ccc(O)c2C3=O)[C@H]1C(=O)OC (stereo not given in full) | 11.1% |
| CC[C@@]1(O)C[C@H](OC2CC(N(C)C)C(O)C(C)O2)c2c(O)c3c(c(O)c2[C@H]1OC1CC(N(C)C)C(O)C(C)O1)C(=O)c1cccc(O)c1C3=O (stereo not given in full) | -20.5% (active) |
| CCC(=O)OC1CCn2c1nc1c2C(=O)C(C)=C(N2CC2)C1=O (stereo not given) | -74.3% (active) |
| COc1ccc(OC)c(/C=C/[N+](=O)[O-])c1 | -51.6% (active) |
| COC1=C(C)C(=O)C2=C(C1=O)C(CO)N1C(C#N)C3CC4C(C1C2N1CCOC41)N3C (stereo not given) | -74.5% (active) |
| Cc1c(N)nc([C@H](CC(N)=O)NC[C@H](N)C(N)=O)nc1C(=O)N[C@H](C(=O)N[C@H](C)[C@@H](O)[C@H](C)C(=O)N[C@H](C(=O)NCCc1nc(-c2nc(C(=O)NCCC[S+](C)C)cs2)cs1)[C@@H](C)O)C(OC1OC(CO)C(O)C(O)C1OC1OC(CO)C(O)C(OC(N)=O)C1O)c1cnc[nH]1 (stereo not given in full) | 87.7% [2.5 µM] |
| C[C@H]1CCC/C=C/[C@@H]2C[C@H](O)C[C@H]2[C@H](O)/C=C/C(=O)O1 | -75.4% (active) |
| CC(=O)O[C@H]1C[C@@H]2OC3C=C(C)CCC3(C)[C@@]1(C)[C@@]21CO1 (stereo not given in full) | -61.6% (active) and -70.2% (active) |
| CCC1(O)CC(OC2CC(N(C)C)C(OC3CC4OC5CC(=O)C(C)OC5OC4C(C)O3)C(C)O2)c2c(cc3c(c2O)C(=O)c2c(O)ccc(O)c2C3=O)C1C(=O)OC (stereo not given) | -52.1% (active) |
| O=C1c2ccccc2C(=O)C(Cl)C1Cl (stereo not given) | -94.3% (active) |
| CC1=C2C(=O)[C@H]3[C@@H](CC=C4C[C@@H](O)CC[C@@]43C)[C@@H]2CC[C@]12O[C@@H]1C[C@H](C)CN[C@H]1[C@H]2C | 103% |
| CC[C@@]1(O)C(=O)OCc2c1cc1n(c2=O)Cc2cc3ccccc3nc2-1 | -38% (active) |
| CO[C@H](/C(C)=C/C=C/C(C)=C/c1coc(C)n1)[C@H](C)[C@H]1C[C@@H](O)[C@@]2(C)O[C@H]2/C=C/[C@@H](C)[C@@H]2C[C@@H](CC(=O)O2)C[C@H]2O[C@@H]2C(=O)O1 | -28.7% (active) |
| CC[C@](O)(C(=O)O)c1cc2n(c(=O)c1CO)Cc1cc3ccccc3nc1-2 | -20.7% (active) |
| Oc1cccc2cccnc12 | 65% and 105% and 102% |
| COc1cccc2c1cc([N+](=O)[O-])c1c(C(=O)O)cc3c(c12)OCO3 | -25.3% (active) and -56.5% (active) |
| Cc1cc(N=Nc2ccccc2C)ccc1N | 111% |
| C[C@]12CC[C@H](O)CC1=CC[C@@H]1[C@@H]2CC[C@]2(C)C(=O)CC[C@@H]12 | 93.4% |
| NCCc1ccc(OCc2ccccc2)c(OCc2ccccc2)c1 | 13.5% |

same assay, conditions: 100 µM

| Structure (SMILES) | growth |
| --- | --- |
| S=C(SSC(=S)N1CCCCC1)N1CCCCC1 | -69.1% (active) |
